Drawing on PubChem BioAssay AID435005 (Broad Institute, 2010), this text covers protection from apoptosis for 84 compounds.

About 2,400 (0.8%) of roughly 300,000 compounds were called active. This excerpt belongs to a sample that is enriched for actives. Values without a mark were called inactive.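 Rule for the calls: active = Every replicate reaches about 75%, or at least half do and their mean reaches it too (limit read from the data); inconclusive = At least half of replicates reach the limit but their mean does not; inactive = Under half of replicates reach the limit.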

A short description of the experiment: INS-1E beta cell survival under cytokines – luminescence, primary screen (AID 435005).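 Note: 0% = cytokine-treated negative control wells and 100% = positive control rescue; higher means more ATP so stronger rescue from cytokine killing.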 Particulars: INS-1E cytokine-induced death, ATP luminescence, 48 h; stronger effect = higher value; percent of positive-control rescue, neutral wells zero; concentration not given here.
For the compound `CC(=O)Nc1ccc(S(=O)(=O)NCC(=O)OCC(=O)c2ccc[nH]2)cc1`, the protection from apoptosis is 0.385%.
To `CCOc1ccc(S(=O)(=O)N2CCCCC2)cc1NC(=O)CN1CCCC1c1cccs1` (centres undefined) belongs 108% (active); to `C=CCC[C@@H](Cc1ccc(F)cc1)C(=O)OC[C@@H](C)NC(=O)[C@H](CC=C)CC(=O)N(CCO)Cc1ccccc1`, -3.2%; to `COC(=O)c1ccccc1NC(=S)NC(=O)c1ccccc1F`, 1.17%.
On to `COc1ccc(N(C(=O)c2cccnc2)S(=O)(=O)c2ccc(OC)c(OC)c2)cc1`, for which the protection from apoptosis is -3.31%.
The same measure for `CCN(CC)c1ccc(/C=N/NC(=O)c2cnccn2)c(O)c1`: 101% (active); for `Cc1occc1C(=O)N/N=C/c1ccc(-c2cccc([N+](=O)[O-])c2)o1`: 4.96%.
The same measure for `O=C(Nc1nnc(-c2ccccc2)o1)c1cccc(S(=O)(=O)N2CCOCC2)c1`: 5.19%; for `Cc1cc(S(=O)(=O)NC2CCCCC2)ccc1OCC(=O)NCc1cccnc1`: 6.11%.
The same measure for `O=C(CN1CCc2ccccc2C1)Nc1cccc(S(=O)(=O)N2CCOCC2)c1`: 0.0837%; for `Cc1ccc(/C=C/C(=O)Nc2ccc([N+](=O)[O-])c(NC(=O)/C=C/c3ccc(C)o3)c2)o1`: 2.69%; for `CN(CC(=O)Nc1ccc(Cl)cc1)CC(=O)Nc1cccc2ccccc12`: 0.976%.
Take `Cc1nc2ccc(NC(=O)c3cccc(S(=O)(=O)N4CCOCC4)c3)cc2s1`: the protection from apoptosis is -1.06%.
Regarding `CCCCCCc1ccc(O)cc1O`, the protection from apoptosis was -5.91%.
The same measure for `CC(C)(C)OC(=O)N/N=C/c1cn(-c2ccccc2)nc1-c1cccnc1`: 2.76%; for `COc1ccc(C(CCNCc2ccccc2F)c2ccc(F)cc2)cc1` (centres undefined): 1.89%; for `CCOc1cc(N2CCOCC2)c(OCC)cc1NC(=O)COc1cccc2cccnc12`: 102% (active).
Turning to `CN(CC(=O)NCC(c1ccccc1)N1CCCC1)S(=O)(=O)c1ccc(Cl)cc1` (centres undefined), the protection from apoptosis is -2.83%.
Turning to `CCOc1ccccc1C1CC(c2ccccc2)Nc2nc(N)nn21` (centres undefined), the protection from apoptosis is 2.14%.
With `COc1ccc(N2CCN(C(C)=C3C(=O)c4ccccc4C3=O)CC2)cc1`, the protection from apoptosis is -2.02%.
To `O=C(Nc1cc(S(=O)(=O)Nc2ccc(Cl)cc2)ccc1O)c1ccc(F)cc1F` belongs 3.17%.
For the compound `COc1ccc(C(=O)C(C)OC(=O)c2cccc(S(=O)(=O)Nc3c(C)n(C)n(-c4ccccc4)c3=O)c2)cc1` (centres undefined), the protection from apoptosis was -20.9%.
For `CCS(=O)(=O)c1ccc2oc(SCC(=O)N3c4ccccc4CC3C)nc2c1` (centres undefined), the protection from apoptosis was -3.73%.
On to `CCCCNc1c(-c2ccc(OC)c(Sc3ccc(OC)cc3)c2)nc2ccc(Cl)cn12`, for which the protection from apoptosis is 16.9%.
The same measure for `COc1ccc(S(=O)(=O)Nc2ccc3oc(C)c(C(C)=O)c3c2)cc1`: 87.4% (active); for `COc1cc(/C=C/C(=O)OCC(=O)c2ccccc2)cc(OC)c1OC`: -3.69%; for `O=C(Nc1cn(-c2ccccc2)nc1-c1ccccc1)c1ccccc1`: 2.47%.
Consider `O=C(Nc1ccon1)c1nc[nH]c1C(=O)NCc1ccccc1`, for which the protection from apoptosis is 2.59%.
The same measure for `CCn1c(/C=C/c2ccc([N+](=O)[O-])o2)nc2ccccc2c1=O`: 104% (active).
The same measure for `CC(CNC(=O)Cn1cnc2c(OCc3ccccc3)ncnc21)c1ccccc1` (centres undefined): 0.936%; for `COc1ccc(-c2c(C#Cc3ccsc3)c3cc(-c4ccc(CN5CCOCC5)cc4)ccc3n2C)cc1`: -5.34%; for `CC(OC(=O)c1cc2ccccc2[nH]1)C(=O)N(C)c1ccccc1` (centres undefined): -1.05%.
To `C/C(CC(=O)Nc1ccc(N(C)C)cc1)=N\NC(=O)c1ccccc1F` belongs 1.37%; to `C/C(N)=C(/C#N)C(=O)COC(=O)c1cc(-c2ccc(C)cc2)nc2ccccc12`, 80.7% (active); to `Cc1ccc(-n2[nH]c(C)c(/C=N/NC(=O)c3cccc([N+](=O)[O-])c3)c2=O)cc1C`, 106% (active).
As to `CN(CC(=O)Nc1ccc(OC(F)F)cc1)S(=O)(=O)/C=C/c1ccccc1`, the protection from apoptosis is -0.758%.
In the case of `COc1cc(NC(=O)c2cncc(-c3ccc(C#N)cc3)c2)cc(C(=O)Nc2cccc(C(F)(F)F)c2)c1`, the protection from apoptosis was 23.5%.
Turning to `Oc1cccc(/C=N/Nc2ccc(Cl)nn2)c1O`, the protection from apoptosis was 107% (active).
The same measure for `O=C(COC(=O)c1ccccn1)NNC(=O)c1ccc(Br)cc1`: -13.1%; for `CCC(=O)OCCNc1nc(-c2ccccc2)nc2ccccc12`: 0.204%.
As to `CCOC(=O)N1CCN(C(c2cccnc2)c2ccc3cccnc3c2O)CC1` (centres undefined), the protection from apoptosis was 35.8%.
As to `CC(C)(C)c1cc(C(=O)N/N=C/c2ccc([N+](=O)[O-])s2)n[nH]1`, the protection from apoptosis is 111% (active).
Regarding `O=C(COC(=O)c1n[nH]c2ccccc12)Nc1ccccc1Br`, the protection from apoptosis was 2.52%.
The same measure for `N/C(=N\OC(=O)Nc1ccc(Cl)c(Cl)c1)c1ncc(C(F)(F)F)cc1Cl`: -13.2%; for `Cc1cc(C)nc(N/N=C/c2ccncc2)n1`: -0.736%.
With `C[C@]12CC[C@H](O)CC1=CCC1C2CC[C@@]2(C)C1CC[C@@H]2NC(=O)CCC(=O)O` (some centres undefined), the protection from apoptosis is 0.606%.
`CCC(CO)Oc1cc(NCc2ccccc2)c2ncn(C3CCCC3)c2c1` (centres undefined): the protection from apoptosis was -4.59%.
To `O=c1c([N+](=O)[O-])cc(C(F)(F)F)cn1Cc1cccc(Cl)c1` belongs -7.45%.
To `CCOC(=O)c1ccc(NC(=O)Cn2nnc(-c3ccc(C)cc3)n2)cc1` belongs 3.31%; to `Cc1cccc(NC(=O)Nc2cccc(Oc3c(F)c(F)c(F)c(F)c3F)c2)c1`, 99.2% (active).
To `CCN(CC)C(=O)[C@H]1CC(CC(=O)NCc2ccco2)C(=O)N2CCc3c([nH]c4ccccc34)[C@]12C` (some centres undefined) belongs -1.53%; to `CCOc1cc(N2CCOCC2)c(OCC)cc1NC(=O)COc1cccc(Cl)c1`, 0.61%; to `COc1cc(NS(=O)(=O)c2ccc(NC(C)=O)cc2)cc(OC)c1`, 25.4%.
With `COc1cc(CC(=O)Nc2nc(-c3ccc(F)c(F)c3)cs2)cc(OC)c1OC`, the protection from apoptosis is 92.9% (active).
`Cc1oc2c(c1C(=O)N1CCOCC1)C(=O)c1ccccc1C2=O`: the protection from apoptosis was 108% (active).
The same measure for `CC(=O)NCC(=O)NC1CCCc2c1cnn2-c1ccccc1F` (centres undefined): -7.28%.
The same measure for `COc1ccc(CC(=O)Nc2nc(-c3ccc(F)c(F)c3)cs2)cc1OC`: 97.5% (active); for `O=C(CN1C(=O)NC2(CCCC2)C1=O)Nc1cc(C(F)(F)F)ccc1N1CCOCC1`: 1.66%.
The same measure for `COc1ccc(-c2nc3cnccn3c2NC2CCCCC2)cc1-c1cccc(Cl)c1`: -8.81%; for `Cc1cccc(N=C2NN=C(c3c[nH]c4ccccc34)CS2)c1`: 22.1%.
As for `CC(OC(=O)c1c(F)cccc1F)C(=O)NCCC1=CCCCC1` (centres undefined), the protection from apoptosis is -3.37%.
With `Oc1c(CN2CCN(c3ccc(F)cc3)CC2)cc(Cl)c2cccnc12`, the protection from apoptosis is 111% (active).
The same measure for `O=C(COC(=O)COc1cccc(F)c1)NCC1CCCCC1`: -3.55%; for `COc1ccc(CCNC(=O)CSc2nc3[nH]ncc3c(=O)n2-c2cccc(C(F)(F)F)c2)cc1OC`: 4.86%.
For `COc1cccc2c(N/N=C/c3ccco3)cc(C)nc12`, the protection from apoptosis was 0.451%.
For `CCN1/C(=C\c2ccc3ccccc3[n+]2CC)Sc2cc(C)ccc21`, the protection from apoptosis is 106% (active).
To `COc1ccc(/C=N/Nc2cc(N3CCOCC3)nc(C)n2)c(OC)c1` belongs -0.288%; to `Cc1ccc(NC(=O)C2CC2)cc1S(=O)(=O)N1CCOCC1`, -4.34%.
Take `CCN(CC)CCCN=Cc1c(O)n(-c2ccc(C)cc2)c(=O)c2ccccc12`: the protection from apoptosis is -3.92%.
The same measure for `C=CCC[C@H](Cc1ccc(F)cc1)C(=O)OC[C@@H](Cc1c[nH]c2ccccc12)NC(=O)[C@H](CC=C)CC(=O)N[C@H](CO)Cc1ccccc1`: -1.63%.
In the case of `O=C(/C(=C/c1cccc(Cl)c1)c1nc2ccccc2[nH]1)c1ccccc1`, the protection from apoptosis is 101% (active).
To `CC1O[C@@H](OC2C(O)C(C)O[C@H](OC(=O)[C@]34CCC(C)(C)C[C@H]3C3=CCC5[C@@]6(C)CC(O)C(O[C@@H]7OC(CO)C(O)[C@@H](O)[C@@H]7O)[C@@](C)(C(=O)O)C6CC[C@@]5(C)[C@]3(CO)CC4)C2O[C@H]2OC(C)[C@@H](O[C@@H]3OCC(O[C@@H]4OC(CO)C(O)[C@H](O)C4O)[C@@H](O)[C@@H]3O)[C@H](O)C2O)C(O)C(O)C1O` (some centres undefined) belongs -2.17%; to `COc1ccc(S(=O)(=O)N2CCN(CC(=O)N3CCOCC3)CC2)cc1OC`, -2.22%.
Regarding `COc1ccc(CNC(=O)COC(=O)C(CCSC)N2C(=O)c3ccccc3C2=O)cc1` (centres undefined), the protection from apoptosis was -1.57%.
To `CN(Cc1ccc(CNC[C@H]2O[C@@H](n3cnc4c(N)ncnc43)[C@H](O)[C@@H]2O)o1)S(C)(=O)=O` belongs -10.1%; to `CCC(CO)Oc1cc(NC(=O)c2ccc(Cl)cc2)c2ncn(C(C)C)c2c1` (centres undefined), 2.88%; to `Cc1cc(NC(=O)CN2C(=O)NC(CC(C)C)C2=O)no1` (centres undefined), -6.09%.
On to `Cc1ccc(SCc2c(C(=O)N/N=C/C3CC=CCC3)nnn2-c2nonc2N)cc1` (centres undefined), for which the protection from apoptosis was -2.44%.
Regarding `CCOC(=O)C1=C(c2ccc(OC)cc2)C(=O)c2ccccc2C1=O`, the protection from apoptosis is 130% (active).
To `CC(C)(C)OC(=O)C[C@H]1C/C=C\C[C@@H](CC(=O)N[C@H](CO)Cc2ccccc2)C(=O)NC[C@@H](c2ccccc2)OC1=O` belongs 6.61%; to `c1ccc(NCc2cccc3ccccc23)nc1`, -6.69%.
Turning to `Cc1ccc(C(=O)O)cc1NC(=O)c1ccc(Cn2nc(C)c(Cl)c2C)o1`, the protection from apoptosis is 1.11%.
Turning to `COc1ccc(N(C(=O)c2cccnc2)S(=O)(=O)c2ccc3c(c2)n(C)c(=O)n3C)cc1`, the protection from apoptosis was -8.54%.
On to `O=C(CNC(=O)c1ccco1)NNC(=O)c1ccc(Br)cc1`, for which the protection from apoptosis is -6.27%.
